Assay outcomes deposited in PubChem by several laboratories.
In the library only some 32% were active in any assay of this set; here they are far more common.
PostGolgi yeast – growth inhibition of a yeast mutant, post-Golgi transport screen; post-Golgi transport phenotypic cell assay; AID 739; inhibition, % at 10 µM; 0.9% of 98,000 active;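 further: yeast cells grown in 1536-well plates; yeast grown about 18 h at 30C before absorbance read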
CYP2C9 inh – human CYP2C9 inhibition | inhibition, % at 5 µM | AID 777 | CYP2C9 Supersomes, luciferin-H conversion, luminescence | 20% of 96,000 active;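 active means blocking of liver enzyme CYP2C9 beyond about 50% at 5 µM, limit read from the data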
PostGolgi ctrl – growth of the yeast control strain, post-Golgi counter-screen. 5% of 98,000 active. inhibition, % at 10 µM. AID 738. efflux-deficient yeast background strain, growth absorbance A615, 16 h
CYP2C19 inh – blocks human cytochrome P450 2C19; 21% of 96,000 active; AID 778; inhibition, % at 5 µM; P33261; CYP2C19 Supersomes, luciferin-H EGE luminescence, 30 min;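 active means CYP2C19 inhibition above a set limit at 5 µM in the primary screen, cut at about 50% in these data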;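 further: plate controls were negative control wells for no effect and 2.5 mM tranylcypromine positive control for full effect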
Target sequence (P33261 whole entry, looked up): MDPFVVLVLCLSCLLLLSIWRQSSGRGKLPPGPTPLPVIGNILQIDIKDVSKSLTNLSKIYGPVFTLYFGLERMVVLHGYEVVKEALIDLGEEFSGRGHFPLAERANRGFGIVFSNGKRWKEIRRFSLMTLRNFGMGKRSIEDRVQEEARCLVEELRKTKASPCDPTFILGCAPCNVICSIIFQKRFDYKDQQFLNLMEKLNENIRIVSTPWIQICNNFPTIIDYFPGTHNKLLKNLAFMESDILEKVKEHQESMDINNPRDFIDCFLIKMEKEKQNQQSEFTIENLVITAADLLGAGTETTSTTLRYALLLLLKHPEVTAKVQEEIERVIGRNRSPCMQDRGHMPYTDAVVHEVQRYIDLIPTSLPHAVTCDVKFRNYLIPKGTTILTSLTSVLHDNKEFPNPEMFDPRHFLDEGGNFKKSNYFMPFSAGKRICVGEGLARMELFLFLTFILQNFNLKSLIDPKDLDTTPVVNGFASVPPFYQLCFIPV
CYP2C19 act – cytochrome P450 2C19 (human) activation | P33261 | recombinant CYP2C19, luciferin-H EGE luminescence; active compounds read high; 0 = fully inhibited enzyme, 1 = untreated enzyme | activation factor at 5 µM | 96,000 tested, under 10 active | AID 1025;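 active means activation factor of at least 2 at 5 µM in the primary screen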;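 further: 0 = wells with 2.5 mM tranylcypromine and 1 = vehicle-only wells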
CYP2C9 activ – increases human cytochrome P450 2C9 activity; P11712; recombinant CYP2C9, luciferin-H conversion, luminescence; active compounds read high; factor 1 = untreated enzyme, 0 = blocked; activation factor at 5 µM; 1.4% of 96,000 active; AID 1024;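 active means activation factor of 2 or more for CYP2C9 at a 5 µM dose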;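 further: 0 = sulfaphenazole-blocked wells and 1 = vehicle-only wells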
* marks the source's active call; other numbers are inactive results; x = not tested or not shown. Unless noted, no stated cut-off is given here; in the data, active means inhibition above about 30%; inactive means the rest.

SMILES	PostGolgi yeast	CYP2C9 inh	PostGolgi ctrl	CYP2C19 inh	CYP2C19 act	CYP2C9 activ
COC(=O)Cn1nnc(-c2cccc(OC)c2)n1	5	8	20	10	0.9	0.9
CCSc1n[nH]c2nc3c(c(=O)n12)C1(CCCC1)Cc1ccccc1-3	4	49	20	17	0.8	0.5
C(=N\n1cnnc1)/c1cccc2ccccc12	0	-18	3	1	1	1.2
CCCCCC(=O)OC(CN1CCCCC1)CN1CCCC1=O (stereo not given)	-2	-3	-3	2	1	1
CC(C)Cn1c(-c2ccco2)n[nH]c1=S	-2	-4	7	16	0.8	1
C=CCn1c(Cc2cccs2)nnc1SC/C=C/c1ccccc1	-8	58*	27	70*	0.3	0.4
CC(=O)N1CCCc2cc(S(=O)(=O)N3CCN(c4ccccn4)CC3)ccc21	0	19	8	16	0.8	0.8
CC(=O)Nn1cnc2c(c1=O)C1(CCCCC1)Cc1ccccc1-2	-5	32	22	37	0.6	0.7
O=c1cc(CN2CCC3(CC2)OCCO3)c2c(ccc3ccccc32)o1	-5	26	9	78*	0.2	0.7
COc1ccc(CN2CCc3ccccc3C2)c(OC)c1OC	-2	3	-1	61*	0.4	1
Cc1ccc(S(=O)(=O)c2c(C)nn(C(C)(C)C)c2OC(=O)C2CCCC2)cc1	-7	61*	2	37	0.6	0.4
CCCC(=O)NC(C)c1nc2ccccc2n1C(C)C (stereo not given)	-2	6	-1	9	0.9	0.9
COc1cc(CN(C)CC(=O)c2[nH]c(C)c(C(C)=O)c2C)ccc1OC(F)F	19	70*	-1	73*	0.3	0.3
CC(=O)Nc1c(NCC(C)C)c2ccccc2oc1=O	4	x	10	x	x	x
Cn1c(=O)cc(SCC(=O)N2CCN(c3ccccn3)CC2)c2ccccc21	0	62*	8	15	0.8	0.4
CCOC(=O)C1CCN(Cc2ccc(F)c(Br)c2)CC1	0	50	-8	63*	0.4	0.5
O=C(CSc1nnc(Cn2c(=O)sc3ccccc32)n1-c1ccccc1)N1CCCCCC1	2	x	7	x	x	x
Cn1c(SCC(=O)NCc2ccco2)nc2ccccc2c1=O	-6	17	1	4	1	0.8
CC1(C)NC(=O)N(CC(O)Cn2nnc3ccccc32)C1=O (stereo not given)	5	33	-3	69*	0.3	0.7
O=C(CCCn1c(=S)[nH]c2ccccc2c1=O)N1CCCCC1	-3	34	-5	81*	0.2	0.7
O=S(=O)(Nc1ccc2nc(-c3ccc(Br)o3)[nH]c2c1)c1ccccc1	-2	94*	6	91*	0.1	0.1
CCN(CC)S(=O)(=O)c1ccc(NC2CCCc3ccccc32)nc1 (stereo not given)	4	x	48*	x	x	x
CCOC(=O)c1ccc(N2C(=O)C3ON(c4ccccc4)C(c4ccco4)C3C2=O)cc1 (stereo not given)	1	26	6	0	1	0.7
COc1ccc(S(=O)(=O)N2CCN(Cc3ccc4c(c3)OCO4)CC2)c2ccccc12	-7	74*	35*	89*	0.1	0.3
CC(C)(C)SCCNS(=O)(=O)c1ccccc1	-5	9	-11	-3	1	0.9
SMILES	PostGolgi yeast	CYP2C9 inh	PostGolgi ctrl	CYP2C19 inh	CYP2C19 act	CYP2C9 activ
CCOC(=O)Nc1ccccc1C(=O)N1CCOCC1	3	-5	12	2	1	1
O=C(COc1ccccc1)Nc1cccc2nsnc12	4	22	-1	53*	0.5	0.8
C/C(=N\N=C(/N)SC1CC(=O)N(c2ccc(Cl)cc2)C1=O)c1cccs1 (stereo not given)	-5	-29	9	14	0.9	1.3
Cc1cccc2cc(CN(Cc3ccco3)C(c3nnnn3CCc3ccccc3)C(C)C)c(=O)[nH]c12 (stereo not given)	-21	83*	13	78*	0.2	0.2
N/C(=N\OC(=O)C1CCCCC1)c1cccnc1	-2	-2	4	7	0.9	1
O=C(CSc1nnnn1C1CCCC1)N1CCN(C(=O)c2ccco2)CC1	4	9	6	1	1	0.9
